{"source": "PubChem BioAssay AID651791", "about": "(National Center for Advancing Translational Sciences (NCATS), 2012)", "note": "Inconclusive results are not listed. Activity calls are given as the source filed them. Calls come from the whole dose curve; as a rule, active = well fitted inhibition curve with a large enough effect; inconclusive = small, poorly fitted or top-dose-only effect; inactive = no such curve, though single readings can be large or run the other way. Potency is the fitted concentration of half-maximal effect.", "data": [{"assay": "InCell qHTS Assay for Inhibitors of the mTORC1 Signaling Pathway in MEF (Tsc2-/-, p53-/-) Cells: Hit Validation;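 note: phospho-S6 Ser235/236 signal normalized to propidium iodide cell count per well; nearly all actives have a fitted effect of over 75% in size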", "details": "phospho-rpS6 immunofluorescence, 24 h; activity change, negative = inhibition: at 38.3 µM (top of the series)", "units": {"activity change, negative = inhibition": "%"}, "values": [{"smiles": "COc1cc(C(=O)NC(c2ccccc2Cl)c2cc(Cl)c3cccnc3c2O)cc(OC)c1OC", "note": "(stereo not given)", "activity change, negative = inhibition": -100}, {"smiles": "Cc1ccc(NC(=O)COc2ccc(-c3nn(C)c(=O)c4ccccc34)cc2)c(C)c1", "activity change, negative = inhibition": -100}, {"smiles": "Cc1cccc(N(CC(=O)NCCSc2ccc(Cl)cc2)S(=O)(=O)c2ccccc2)c1C", "activity change, negative = inhibition": -100}, {"smiles": "CC1CCN(S(=O)(=O)c2ccc(C(=O)Nc3sc4c(c3C(N)=O)CC(C)(C)NC4(C)C)cc2)CC1", "Potency": "14.7 µM (active)"}, {"smiles": "Cc1cccc(C(=O)Nc2c3c(nn2-c2ccc(Cl)cc2)CS(=O)(=O)C3)c1", "activity change, negative = inhibition": -100}, {"smiles": "CC(C)OCCCn1c(=O)c2ccccc2n2c(-c3ccc(F)cc3)nnc12", "activity change, negative = inhibition": -100}, {"smiles": "Cc1ccc(NC(=O)c2nc(S(=O)(=O)Cc3cccc(C)c3)ncc2Cl)cc1", "Potency": "14.7 µM (active)"}, {"smiles": "COc1ccccc1NC(=O)c1sc(-c2ccc(Cl)cc2)cc1N", "activity change, negative = inhibition": -100}, {"smiles": "Cc1cccc(Cn2cc(C(=O)Nc3ccc(F)c(C(F)(F)F)c3)ccc2=O)c1", "activity change, negative = inhibition": -100}, {"smiles": "COc1ccc(NC(=O)CSc2c3c(nc4ccccc24)CCC3)c(OC)c1", "activity change, negative = inhibition": -100}, {"smiles": "CCN(CC)CCNC(=O)c1ccc(Cn2c(=O)c3cccn3c3cccnc32)cc1", "activity change, negative = inhibition": -100}, {"smiles": "CCOc1ccc(-c2cnc(NCc3ccc(C(F)(F)F)cc3)n2C)cc1", "activity change, negative = inhibition": -100}, {"smiles": "Cc1ccc(-c2cc(C(=O)N3CCN(c4ccccc4)CC3)c3ccccc3n2)cc1C", "activity change, negative = inhibition": -100}, {"smiles": "O=S(=O)(c1ccccc1)n1nc(-c2ccc(Cl)cc2)nc1NCc1ccccc1", "activity change, negative = inhibition": -5.06}, {"smiles": "COc1ccc(NC(=O)Cn2c(=O)n(-c3ccccc3)c(=O)c3ccc(C(=O)NCc4ccc5c(c4)OCO5)cc32)cc1", "activity change, negative = inhibition": -21.2}]}]}
